KB-3-1 cytotox = KB-3-1 parental cell cytotoxicity; KB-3-1 viability, CellTiter-Glo ATP luminescence, 72 h; Potency, µM (highest dose often 46.1 µM), usual class: cytotoxic; 400,000 tested, 1.4% active; AID 1347075; also: nearly all actives have a fitted effect of over 60% in size
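KB-3-1 parental drug-naive adenocarcinoma cells in DMEM/10% FBS, incubated 72 h at 37 C with pin-transferred compounds across a concentration series. Viability by CellTiter-Glo luminescence; concentration-response curves fitted after normalization.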
HT1080NT lethal = kills 2HG-producing HT-1080-NT fibrosarcoma cells; HT-1080-NT fibrosarcoma viability, CellTiter-Glo ATP luminescence, 48 h; Potency, µM (doses to about 46.1 µM), hits mostly cytotoxic; 360,000 tested, 1.6% active;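 also: NT is the 2HG producing partner of a matched IDH1 knockdown line; nearly all actives have a fitted effect of over 55% in size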
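Fibrosarcoma NT cells, 750 per well in 5% FBS RPMI, were exposed to compound for 48 hours. Viability: CellTiter-Glo luminescence.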
MCF10A rereplic = DNA re-replication induction in MCF 10a cells | 350,000 tested, 2.9% active | Potency, µM (series often up to 46.1 µM), usual class: activators | MCF 10A DNA re-replication, Hoechst nuclear intensity, 48 h | AID 624296; also: nearly all actives have a fitted effect of over 50% in size
SW480 rerep = inducers of DNA re-replication in SW480 colon cancer cells | SW480 DNA re-replication, Hoechst DNA content imaging, 48 h | Potency, µM (doses to about 46.1 µM), hits mostly activators | 340,000 tested, 1.8% active; also: nearly all actives have a fitted effect of over 55% in size
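Hoechst fluorescence of nuclei (405 nm excitation, 500-530 nm emission) measured by plate-scanning imager after 48 hr compound exposure at 37 C; re-replication scored as increased number of nuclei with elevated intensity.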
HT1080 IDH1KD tx = kills HT-1080 cells with IDH1 knockdown. HT-1080 IDH1 knockdown viability, ATP luminescence, 48 h. Potency, µM (highest dose often 46.1 µM), most hits filed as cytotoxic. 360,000 tested, 2% active. AID 686971
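% activity derives from luminescence (CellTiter-Glo), normalised to DMSO and no-cell wells. HT-1080-IDH1KD cells, 750/well, had 48 h compound exposure at 37 °C.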
KB-V1 cytotox = kills drug-selected multidrug resistant KB-V1 cells; KB-V1 MDR cells viability, CellTiter-Glo, 72 h; Potency, µM (highest dose often 46.1 µM), usual class: cytotoxic; 400,000 tested, 3.4% active; AID 1347076; also: nearly all actives have a fitted effect of over 60% in size
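Following 72 h at 37 degrees C with compound, KB-V1 cell viability was read by CellTiter-Glo luminescence, medium being phenol-red-free DMEM plus 10% FBS; concentration-response parameters came from normalized, curve-fitted qHTS data.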
Hits are given with their value; [ ] = another dose, or the depositor's remark. Only some compounds are listed: those with a hit (about 7.9% of all), similar ones and a draw of the others. Calls follow the shape of the dose curve; as a rule, active = well fitted curve in the direction sought with a large enough effect; inconclusive = small, poorly fitted or top-dose-only effect, or another doubt; inactive = no such curve, though single readings can be large; an effect the other way counts as inactive or inconclusive.

`O=C1C(NS(=O)(=O)c2cccs2)=C(N2CCOCC2)C(=O)c2ccccc21` gave KB-3-1 cytotox inactive, HT1080NT lethal inconclusive, MCF10A rereplic inactive, SW480 rerep inactive, HT1080 IDH1KD tx inconclusive and KB-V1 cytotox inactive.
For Cc1ccc(NS(=O)(=O)c2cccc(C(=O)N3CCCCC3)c2)cc1 the results were KB-3-1 cytotox inactive, HT1080NT lethal inactive, MCF10A rereplic inactive, SW480 rerep inactive, HT1080 IDH1KD tx inactive and KB-V1 cytotox 11.6µM.
Cc1ccc(Cn2c(C)c(CNC3CCCCC3)c(C(=O)O)c2C)cc1 was read as KB-3-1 cytotox inactive and KB-V1 cytotox inconclusive.
For CCCCC[C@H](O)/C=C/C1C(=O)C=C[C@H]1C/C=C\CCCC(=O)OC (some centres undefined) the results were KB-3-1 cytotox inactive, HT1080NT lethal inconclusive, MCF10A rereplic 18.4µM, SW480 rerep inactive[9.22 µM], HT1080 IDH1KD tx inconclusive and KB-V1 cytotox inactive.
Cc1ccccc1NC(=O)C(=Cc1ccc(C(=O)O)cc1)C(=O)Nc1ccccc1C was read as KB-3-1 cytotox inconclusive, HT1080NT lethal 6.5µM, MCF10A rereplic 13µM, SW480 rerep inconclusive, HT1080 IDH1KD tx 4.6µM and KB-V1 cytotox inconclusive.
`O=C(CN1C(=O)c2cccc3cccc(c23)C1=O)NCCN1CCOCC1` gave KB-3-1 cytotox inactive, HT1080NT lethal inactive, MCF10A rereplic 1.84µM, SW480 rerep inactive, HT1080 IDH1KD tx inactive and KB-V1 cytotox inactive.
Screening CC(C)(C)S(=O)N1Cc2cc(C(=O)NCc3ccc(Oc4ccccc4)cc3)nc(-c3cccc(-c4cc5ccccc5o4)c3)c2[C@H]1CCO (some centres undefined) returned KB-3-1 cytotox inconclusive, HT1080NT lethal 18.4µM, HT1080 IDH1KD tx 18.4µM and KB-V1 cytotox inactive.
Screening COc1ccc(-c2cc(C(=O)Nc3ccc(C(N)=O)cc3)c3ccccc3n2)cc1OC returned KB-3-1 cytotox inconclusive, HT1080NT lethal inconclusive, MCF10A rereplic inconclusive, SW480 rerep 18µM, HT1080 IDH1KD tx inconclusive and KB-V1 cytotox inactive.
`O=c1c2cn[nH]c2nc(SCc2ccccc2F)n1-c1ccc(Br)cc1` gave KB-3-1 cytotox inactive, HT1080NT lethal inactive, MCF10A rereplic 18.4µM, SW480 rerep inconclusive, HT1080 IDH1KD tx 18.4µM and KB-V1 cytotox inactive.
Cn1c(-c2cccc(F)c2)nc2c1c(=O)[nH]c(=O)n2Cc1ccccc1 was read as KB-3-1 cytotox inactive, HT1080NT lethal inconclusive, MCF10A rereplic inactive, SW480 rerep inactive, HT1080 IDH1KD tx inconclusive and KB-V1 cytotox inactive.
For CC1(C)CC2(C)OC(=N)C1(C#N)C2(C#N)C#N (centres undefined) the results were KB-3-1 cytotox inactive, HT1080NT lethal inconclusive, MCF10A rereplic 23µM, SW480 rerep inactive, HT1080 IDH1KD tx inconclusive and KB-V1 cytotox inactive.
COCCn1c(C)cc(O)c(C(c2ccccc2)N2CCN(c3ccccc3)CC2)c1=O (centres undefined) was read as KB-3-1 cytotox inactive and KB-V1 cytotox inactive.
`Nc1nc(Cl)nc2c1ncn2C1CC(O)C(CO)O1` (centres undefined) gave KB-3-1 cytotox 8.2µM, HT1080NT lethal inconclusive, MCF10A rereplic inconclusive, SW480 rerep inconclusive, HT1080 IDH1KD tx inconclusive and KB-V1 cytotox inconclusive.
`CCOC(=O)C1=C(CN2CCCCC2)NC(=O)NC1c1ccc(C)cc1` (centres undefined) gave KB-3-1 cytotox inactive and KB-V1 cytotox inactive.
For COc1ccc(C2CC(c3ccccc3Cl)=NN2c2ccc(S(N)(=O)=O)cc2)cc1 (centres undefined) the results were KB-3-1 cytotox inactive, HT1080NT lethal 18µM, MCF10A rereplic inconclusive, SW480 rerep 2.3µM, HT1080 IDH1KD tx inconclusive and KB-V1 cytotox inactive.
For Cc1ccc(-c2ccccc2)n1-c1ccc(C(=O)O)cc1 the results were KB-3-1 cytotox inactive, HT1080NT lethal inactive, MCF10A rereplic inconclusive, SW480 rerep inactive, HT1080 IDH1KD tx inactive and KB-V1 cytotox inactive.
`CN(C)C(=O)NC1c2ccccc2-c2ccccc21` gave KB-3-1 cytotox inactive, HT1080NT lethal inactive, MCF10A rereplic inactive, SW480 rerep inactive, HT1080 IDH1KD tx inactive and KB-V1 cytotox inactive.
For CCOC(=O)C1=C(C)OC(N)=C(C#N)C1c1cc(OC)c2c(c1)OCO2 (centres undefined) the results were KB-3-1 cytotox inconclusive, HT1080NT lethal inactive, MCF10A rereplic inactive, SW480 rerep inactive, HT1080 IDH1KD tx inactive[9.24 µM] and KB-V1 cytotox inactive.

Compound activity from PubChem.
